# From the supplement of paper PMC6555819
# What was measured:
# Test in all cases: PBM binding z-score (relative to random genomic background probes); higher = stronger binding; sequences stand for … in GC…GCGATTGACAGCGTAGAATGAAGG
# [1] = system: FXR:RXRa (NR concentration 270 nM, RXRa partner concentration 90 nM)
# In short: (§1)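 Binding buffer was PBS pH 7.4 with 2% milk, 0.02% Triton X-100, 1 mM DTT, 0.2 mg/mL BSA and 0.4 mg/ml salmon testes DNA. In it, ligand-free nuclear receptor dimers were incubated 1 h on custom Agilent 4×180K protein-binding microarrays carrying double-stranded probes. Antibodies against each partner (one per run) detected binding, and z-scores were calculated against random background probes after regression normalization of scanned fluorescence.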
# [2] = system: LXRa:RXRa (NR concentration 270 nM, RXRa partner concentration 90 nM)
# In short: as §1
# [3] = system: LXRa homodimer (NR concentration 270 nM)
# In short: as §1
# [4] = system: LXRb:RXRa (NR concentration 270 nM, RXRa partner concentration 90 nM)
# In short: as §1
# [5] = system: LXRb homodimer (NR concentration 270 nM)
# In short: as §1
# [6] = system: PPARa:RXRa (NR concentration 270 nM, RXRa partner concentration 90 nM)
# In short: as §1
# [7] = system: PPARg:RXRa (NR concentration 180 nM, RXRa partner concentration 90 nM)
# In short: as §1
# [8] = system: PPARg:RXRa 270nM:90nM, anti-RXR (NR concentration 270 nM, RXRa partner concentration 90 nM)
# In short: as §1
# [9] = system: PPARg:RXRa 30nM:10nM, anti-RXR (NR concentration 30 nM, RXRa partner concentration 10 nM)
# In short: as §1
# [10] = system: PPARg:RXRa 90nM:30nM, anti-RXR (NR concentration 90 nM, RXRa partner concentration 30 nM)
# In short: as §1
# [11] = system: PPARg:RXRa DBDmut IVT, anti-RXR (DBD mutation: RXRa K156A/R161A, NR concentration 270 nM, RXRa partner concentration 90 nM)
# In short: as §1
# [12] = system: PPARg:RXRa IVT, anti-PPARg (NR concentration 270 nM, RXRa partner concentration 90 nM)
# In short: as §1
# [13] = system: PPARg DBDmut:RXRa IVT, anti-PPARg (DBD mutation: PPARg1 K132A/R137A, NR concentration 270 nM, RXRa partner concentration 90 nM)
# In short: as §1
# [14] = system: PPARg DBDmut IVT, anti-PPARg (DBD mutation: PPARg1 K132A/R137A, NR concentration 270 nM)
# In short: as §1
# [15] = system: PPARg homodimer (NR concentration 180 nM)
# In short: as §1
# [16] = system: PXR:RXRa (NR concentration 270 nM, RXRa partner concentration 90 nM)
# In short: as §1
# [17] = system: PXR homodimer (NR concentration 270 nM)
# In short: as §1
# [18] = system: RARa:RXR (NR concentration 270 nM, RXRa partner concentration 90 nM)
# In short: as §1
# [19] = system: RARa homodimer (NR concentration 270 nM)
# In short: as §1
# [20] = system: RARb:RXRa (NR concentration 270 nM, RXRa partner concentration 90 nM)
# In short: as §1
Sequence,PBM binding z-score [1],PBM binding z-score [2],PBM binding z-score [3],PBM binding z-score [4],PBM binding z-score [5],PBM binding z-score [6],PBM binding z-score [7],PBM binding z-score [8],PBM binding z-score [9],PBM binding z-score [10],PBM binding z-score [11],PBM binding z-score [12],PBM binding z-score [13],PBM binding z-score [14],PBM binding z-score [15],PBM binding z-score [16],PBM binding z-score [17],PBM binding z-score [18],PBM binding z-score [19],PBM binding z-score [20]
CCTCGGAGGACAAAAGGAGGTCAGAGCTGCCAGA,1.18,2.12,1.26,1.34,-0.602,2.71,0.706,1.21,-0.33,0.651,0.965,1.96,-1.11,-2.13,1.84,2.15,0.144,2.45,0.515,2.39
ACTATTAGTTGACTTAGTGCAACCGATACGACGC,-0.217,-0.0103,-0.0872,-0.107,0.478,-0.0535,0.743,0.105,0.433,0.153,0.167,0.382,0.85,0.707,0.732,0.283,0.128,0.123,0.689,0.309
CTCGAAAGGTCGGTTGGGGTGAGTATACGGATAA,3.34,2.38,0.622,2.86,1.41,3.38,0.807,1.47,0.13,0.958,0.404,1.47,0.0444,1.01,1.6,3.44,0.962,2.76,0.684,3.31
ATCGAAAGGTCGACGAGCTGAGTATACACCGTTT,4.14,3.16,0.028,2.59,0.389,4.22,2.33,2.87,1.17,1.72,0.472,1.18,0.525,1.06,0.589,2.22,-0.245,2.78,0.204,3.72
CCTCGGAGGAGAACAGGAGGTCAGAGCTGCCAGA,1.12,1.8,1.57,1.43,-0.244,1.87,0.262,0.0579,-0.552,-0.216,-0.418,0.248,-1.26,-1.78,1.58,1.87,0.761,2.19,0.495,1.95
CCGACTGGGGCAAGGTTAACATAACGCACAGCCA,0.315,0.681,-0.0664,0.737,-0.786,2.59,4.38,4.92,2.68,4.38,3.28,3.69,0.246,-0.475,0.856,0.52,-0.244,0.896,0.086,1.74
TCTATTCGTTGATTAGGGCAACCGAAACAGCGGA,0.77,0.642,-0.323,0.409,0.94,0.827,0.127,1.93,3.6,2.72,1.61,1.69,1.2,0.685,0.326,0.454,0.0175,0.417,-0.0226,0.637
GCTTACGGGTCAAAGGTAATAGCATGAATAGAAT,6.06,4.07,-0.0184,4.32,0.154,6.32,9.59,8.1,7.14,8.44,4.96,5.28,1.42,0.842,1.61,4.26,-0.182,6.23,0.248,3.87
CGACCAAGGTCAGCAGGTCAGTGAAAGCGACGTG,5.71,3.43,-0.15,2.77,-0.923,4.85,4.53,4.43,1.12,3.02,2.72,3.64,-0.557,-0.609,2.7,3.18,-0.228,4.62,0.262,5.02
CGTCCAAGGTCAATGCTAGGTAAGTGAAAGCATT,5.28,4.48,0.161,3.61,0.552,5.13,3.69,4.15,0.806,2.86,2.99,3.27,0.401,-0.137,1.55,3.28,0.34,3.5,0.168,4.88
CCCACTGGGCCACGAAAGGTCATTGATTCAGTGA,3.78,5.11,5.17,4.22,0.369,4.8,4.92,4.99,1.85,3.53,4.55,6.02,1.73,0.623,3,5.57,1.48,5.51,1.31,4.1
CAAACTAGGTCAAGAGATCAAAGTCCGCTTCCCG,3.4,2.88,0.62,1.95,0.064,5.17,8.04,6.89,4.87,6.68,8.62,8.28,2.03,2.4,2.15,1.51,0.0869,2.57,0.821,3.92
CCGACTGGGGCAGAAAGGTTACCTTACCATCCGG,-0.0725,0.286,-0.251,0.547,-1.39,1.73,1.36,2.55,0.398,1.91,1.43,1.85,-1.35,-1.29,0.0892,0.658,-0.611,1.48,-0.873,1.5
TCGAGTCGGTTAGTCGGGGCATTCAGCCAACATA,-0.133,-0.389,-0.468,0.0657,-0.884,0.295,-0.72,0.168,0.645,0.378,0.436,-0.0905,-0.814,-1.24,-0.388,-0.0849,-0.566,-0.027,-1.36,-0.00486
TCGAGTAGGGTACCAATGGGGCATTCAGCTTTCT,-0.419,-0.00421,-0.466,0.0817,-0.885,0.453,-0.266,0.942,0.889,0.836,1.51,1.1,-1.19,-0.695,-0.571,-0.333,-0.807,-0.262,-1.44,0.103
AGAATGAGGTTATTAAGATCAGGGACTTGCGGTC,1.59,1.49,0.193,1.13,0.02,2.5,1.59,1.87,0.187,1.08,3.54,2.69,0.364,0.0807,0.911,1.15,0.684,1.36,0.425,1.37
AGAATGAGGTTGTACGTAGATCAGGGAAGAAAGT,-0.0554,0.156,0.00374,0.364,0.0497,0.574,0.188,0.124,0.21,0.207,-0.0167,0.566,0.8,0.199,0.226,0.252,0.629,0.411,0.476,0.142
ATCTCTAGGGAAGACTCAGTTCAGTGAAGAACGC,-0.235,0.0835,0.196,-0.00503,0.414,-0.566,-0.0585,-0.317,-0.477,-0.307,0.54,0.0201,0.66,0.331,0.641,0.582,1.3,-0.127,0.457,-0.0542
GCTTACGGGTAAAAGGTTATAGCATGAATAGAAT,1.77,2.73,0.384,2.57,0.0166,4.81,7.24,7.67,6.08,8.3,1.1,3.12,0.792,0.799,1.62,2.36,0.623,3.75,0.86,1.98
CAAACAAGGTCAAGAGGTCAAAGTCCGCTTCCCG,,,7.29,,2.87,,8.71,8.05,6.08,7.7,5.59,6.52,1.74,1.24,8.18,,5.91,,4.23,
CGTCCAAGGACAGCAGGTCAGTGAAAGCGACGTG,0.0413,-0.0225,-0.497,-0.229,-1.12,0.599,0.186,-0.344,-0.721,-0.226,0.0757,0.113,-1.43,-0.869,-0.0601,0.288,-0.263,0.676,-0.162,2.37
ACTATTCGTTGACTTAGGGCAACCGATACGACGC,0.425,0.382,0.669,0.263,1.46,0.125,0.87,-0.0902,0.272,0.212,-0.214,0.623,1.11,1.54,0.718,0.152,0.211,0.392,0.76,0.866
GCTTGTAGATCAACGTTAAGAAAGACTAAGCTAA,-0.519,-0.395,-0.371,-0.448,-0.769,-0.124,0.13,-0.0429,-0.364,-0.214,1.51,0.269,0.342,0.507,-0.243,-0.51,-0.226,-0.0818,-0.208,-0.508
TTACCTAGGTGAAGGTCGTTGATCCCTCTGTAGA,2.2,1.82,-0.334,1.6,-0.843,2.32,1.4,2.36,0.624,1.55,2.92,3.84,0.00137,-0.113,0.298,1.16,0.136,1.48,-0.66,1.45
CAAACAAGGTCAAGGTCAAAGTCGGTTTGTGCCA,,,4.84,,2.25,6.38,7.93,7.31,4.7,6.55,5.99,6.6,3.37,1.15,4.82,,3,6.86,2.95,
TGTCAAAGTTCAGAGGTAACGTAAGTATCCACAC,4.53,4.37,1.55,2.56,0.204,4.07,6.27,6.33,3.46,6.02,-0.368,3.54,0.775,1.39,2.26,3.39,0.858,3.43,0.97,4.36
AGTCAAAGTTCATCTAGATAACGTAAGATATGCT,7.05,5.89,5.02,4.13,1.82,5,6.44,6.12,3.12,5.43,0.216,2.84,1.25,1.73,2.62,5,4.36,3.39,1.59,4.9
CCTAGTTGGTCAGGAGGTCAGACACCGGATATGA,2.18,2.3,0.868,2.16,0.128,3.04,2.05,2.35,0.691,1.69,1.06,2.24,0.271,0.265,2.85,2.7,0.934,3.13,1.66,2.92
CGTCCAAGGTCAAGGTCAGTCAAAGAGACTCGAA,7.71,5.91,1.64,4.85,1.09,5.93,6.39,5.98,2.6,4.69,4.13,4.78,1.48,-0.095,4.54,4.99,1.7,5.42,2.49,5.83
